Molecules are shown by their SMILES. “And” between values parts separate entries of the source, which are not always exact repeats. Equal entries are not always repeated. Results filed as inconclusive are left out. Entries that show only a call come without a potency. The source made the active and inactive calls. The call rests on the fitted dose curve; in most records, active means well fitted cell-killing curve with a large enough effect; inconclusive means small, poorly fitted or top-dose-only effect, or effect the other way; inactive means no such curve, though single readings can be large or run the other way.
Potency means the concentration at half of the fitted maximal effect.

The test in a line: Viability qHTS for spleen associated tyrosine kinase inhibitor (SYKi) drug resistant MV4-11 cells (AID 1963824). Further: nearly all actives have a fitted effect of over 35% in size. The note with it: SYKi-resistant MV4-11 viability, CellTiter-Glo, 72 h; series mostly up to 45 µM. The procedure, abridged:
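SYK-inhibitor-resistant MV4-11 AML cells were seeded at 500 per well onto compound and cultured 72 hours (37 °C, 5% CO2). CellTiter-Glo was then added, and after 10 min at room temperature, luminescence gave viability.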
A general note: In qHTS, concentration-response curves come from the screen itself.
Turning to `C=C1CC23CC1CCC2C12OC(=O)C(C)(CCC1O)C2C3C(=O)O` (configuration not stated), the Potency result is “inactive”. For `OC[C@H]1O[C@@H](OC/C=C/c2ccc(O)cc2)[C@H](O)[C@@H](O)[C@@H]1O`, the Potency result is “inactive”. With `COC(=O)CC1OC(C)C2=C(O)c3c(O)cccc3C(=O)C23OC13` (configuration not stated), the Potency was 0.57 µM (active). `OCC1=CC[C@@H]2C=CO[C@@H](O[C@@H]3O[C@H](CO)[C@@H](O)[C@H](O)[C@H]3O)[C@H]12`: the Potency entry was “inactive”. For the molecule `CC(=O)N[C@H]1CCN(c2ccc(C3=NOC(CN[S+](=O)([O-])C(C)C)C3)cc2F)C1` (some centres not stated), the Potency was 13 µM (active). In the case of `CC1(CCC(=O)O)C(=O)C=CC23CC4CC(OC4(C)C2O)C13` (configuration not stated), the Potency entry was “inactive”. As for `COc1cccc(C(=O)NCCNc2nc3cc(C)cc(C)c3cc2C#N)c1`, the Potency entry is “inactive”. In the case of `CC1=CC(=O)CC(C)(CO)C1(O)/C=C/C(C)O[C@@H]1O[C@H](CO)[C@@H](O)[C@H](O)[C@H]1O` (some centres not stated), the Potency result was “inactive”. As to `CC(=O)O[C@H]1[C@@H](O)[C@H](O[C@H]2[C@@H]3C=CO[C@@H](O[C@H]4O[C@@H](CO)[C@H](O)[C@@H](O)[C@@H]4O)[C@@H]3[C@@]3(CO)O[C@@H]23)O[C@@H](C)[C@@H]1OC(=O)/C=C/c1ccccc1`, the Potency result is “inactive”. For the molecule `Cc1c(-c2ccc(O)cc2)n(Cc2ccc(OCCN3CCCCCC3)cc2)c2ccc(O)cc12`, the Potency was 23.7 µM (active) and 9.34 µM (active). As to `O=C(/C=C/c1ccc(O)cc1)OCC1=C[C@@H](O)[C@@H]2C=CO[C@@H](O[C@@H]3O[C@H](CO)[C@@H](O)[C@H](O)[C@H]3O)[C@H]12`, the Potency result is “inactive”. For `Cc1c(C(=O)NCCCO)cnn1-c1nc(-c2cccc(C(F)(F)F)c2)cs1`, the Potency is 14.6 µM (active).
